# PubChem BioAssay (Tox21)
# “And” between values parts separate entries of the source, which are not always exact repeats. Equal entries are not always repeated. Inconclusive results are not listed. Where a call stands in place of a potency, no number is given. The source made the active and inactive calls. The call rests on the fitted dose curve; in most records, active means well fitted cell-killing curve with a large enough effect in the repeat runs; inconclusive means weak or mixed curves, or effect the other way; inactive means flat fitted curve, though single readings scatter.
# Experiment: cAMP Responsive Elements (CRE) small molecule antagonists, cell-based qHTS assay: qHTS cell viability counter screen (AID 2060913); further: nearly all actives have a fitted effect of over 40% in size
# Conditions: CRE-bla HEK293T viability, CellTiter-Glo luminescence, 5 h; series mostly up to 92.4 µM
# Method in brief: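 Cytotoxicity counter screen multiplexed with the CRE-bla antagonist read: HEK293T cells in DMEM with dialyzed FBS and 25 mM HEPES were treated 3 hrs under 0.25 uM final NKH477, then viability measured by CellTiter-Glo luminescence.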
# Potency means the concentration at half of the fitted maximal effect.
SMILES,Potency,"viability change, negative = cytotoxic"
NC1CCCCC1,inactive,
NC(=O)NNc1ccccc1,inactive,
Nc1ccc(Cl)c(N)c1,inactive,
CCCCCCCCCCCCCCCCCC(=O)OCC(CC)CCCC (stereo not given),inactive,
O=C(O)c1ccccc1Nc1cc(Cl)ccc1C(=O)O,,-0.998% [at 18.9 µM] (inactive)
Nc1ccc2ccccc2c1S(=O)(=O)O,inactive,
O=C(O)Cc1cccc(-c2cc(CCCCCCc3ccc(O[C@H]4O[C@H](CO)[C@@H](O)[C@H](O)[C@@H]4O)c(-c4cccc(CC(=O)O)c4)c3)ccc2O[C@H]2O[C@H](CO)[C@@H](O)[C@H](O)[C@@H]2O)c1,,1.99% [at 0.349 µM] (inactive)
COc1cc2ncnc(Nc3cccc(Cl)c3)c2cc1OC,,6.79% [at 18.9 µM] (inactive)
Cc1c(F)cc2c(=O)c(C(=O)O)cn3c2c1CCC3C (stereo not given),inactive,
CCCOC(=O)CCCCC(=O)OCCC,inactive,
O=S(=O)(O)CCN1CCN(CCO)CC1,inactive,
CCc1occc(=O)c1O,inactive,
CC1=CC(=O)CC(C)(C)C1,inactive,
O=C1CCCC(=O)C1,inactive,
Cc1ccccc1S,inactive,
CCCCCCCCCCCCc1ccc(O)cc1,61.1 µM (active),
CC(=O)OC(C)(C)C,inactive,
CN1CCOCC1,inactive,
NCCN1CCNC1=O,inactive,
Cc1cccc(C)c1NC(=O)CN(CC(=O)O)CC(=O)O,inactive,

SMILES,Potency,"viability change, negative = cytotoxic"
Cc1nc2ccccc2c(=O)o1,inactive,
CC(=O)C(C)=O,inactive,
COc1ccc(O)cc1,inactive,
CS(=O)(=O)c1ccc([C@@H](O)[C@@H](CF)NC(=O)C(Cl)Cl)cc1,inactive,
COC(=O)CCCC(=O)OC,inactive,
CC(=O)CCC1=C(C)CCCC1(C)C,inactive,
COc1ccc(C2C(=O)c3ccccc3C2=O)cc1,inactive,
O=c1[nH]c(=O)c2ccccc2o1,inactive,
O=C(O)CNC(=O)CNC(=O)CNC(=O)CSC(=O)c1ccccc1,inactive,
CCCC(CC)c1ccccc1 (stereo not given),inactive,
CNCCCCOc1ccccc1Cc1ccccc1,inactive,
CC(C)=CCC/C(C)=C/CC/C(C)=C/CO,inactive,
Nc1ccccc1S(=O)(=O)O,inactive,
CN(C)c1ccc(C(=C2C=CC(=[N+](C)C)C=C2)c2ccc(N(C)C)cc2)cc1,30.5 µM (active) and 61.1 µM (active) and 29.8 µM (active),
CCCCCCCCCCCCCCCC,inactive,
COc1ccc(NC(C)=O)cc1,inactive,
CC(C)NCC(O)COc1ccc(CCOCC2CC2)cc1 (stereo not given),inactive,
CC(CSC(=O)c1ccccc1)C(=O)N1C[C@@H](Sc2ccccc2)C[C@H]1C(=O)O (stereo not given in full),,1.17% [at 18.9 µM] (inactive)
O=C(OCCN1CCOCC1)c1cccnc1Nc1cccc(C(F)(F)F)c1,inactive,
c1cc[c]([Bi]([c]2ccccc2)[c]2ccccc2)cc1,inactive,
